TEAD-YAP block – TEAD-YAP interaction inhibition | HEK-TIYL cells, TEAD-Gal4/YAP UAS-luciferase luminescence | inhibition, % at 9.12 µM | actives 1.4% (n = 640,000) | AID 1259422; in the data active = inhibition above about 32%;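 note: 0% = median of test compound wells and 100% = reference inhibitor wells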
FBW7 act – human FBW7 E3 ligase activation, primary screen | AlphaScreen FBW7–phospho-cyclin E peptide binding, activator screen | AID 1259310 | normalized activity (activation), % at 26.1 µM | actives 0.13% (n = 650,000) | Q969H0; in the data active = normalized activity above about 1.9%;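 note: purified mutant Fbw7 with reduced substrate affinity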
GPR151 ag – human GPR151 activation; AID 1508602; activation, % at 11.2 µM; PathHunter beta-arrestin GPR151 cells, luminescence; actives 1% (n = 650,000); in the data active = activation above about 4.9%;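 note: 0% = median of compound wells and 100% = cells with positive control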
Target sequence (Q8TDV0 whole entry, looked up): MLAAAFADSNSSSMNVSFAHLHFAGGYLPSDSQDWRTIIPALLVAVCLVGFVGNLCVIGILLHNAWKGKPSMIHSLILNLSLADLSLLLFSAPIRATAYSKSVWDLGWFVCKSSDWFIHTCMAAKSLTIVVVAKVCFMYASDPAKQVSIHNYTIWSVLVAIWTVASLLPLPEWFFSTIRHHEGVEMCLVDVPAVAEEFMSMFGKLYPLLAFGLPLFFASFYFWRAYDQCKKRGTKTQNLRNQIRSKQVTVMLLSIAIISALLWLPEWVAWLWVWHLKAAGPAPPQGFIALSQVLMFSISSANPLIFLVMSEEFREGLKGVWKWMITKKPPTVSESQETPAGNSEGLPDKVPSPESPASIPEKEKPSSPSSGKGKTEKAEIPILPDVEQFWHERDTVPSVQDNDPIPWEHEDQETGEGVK
MITF primary – inhibitors of human MITF. O75030. AlphaScreen MITF homodimerization, bead proximity signal. inhibition, % at 2.6 µM. actives 0.91% (n = 650,000); in the data active = inhibition above about 50%;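 note: 0% = vehicle wells with protein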
MITF confirm – confirmation of human MITF inhibitors. AID 1259372. inhibition, % at 2.6 µM. shares compounds with MITF primary. AlphaScreen MITF homodimerization, biotin/His-MITF beads. actives 16% (n = 4,700);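 active = inhibition above a cutoff derived from the DMSO control wells, cut at about 28% in these data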;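 note: 0% = MITF dimer wells with DMSO only; inhibitors lower the bead chemiluminescence by keeping MITF from dimerizing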
AlphaScreen DR – AlphaScreen optical interference, dose response counter-screen. shares compounds with MITF primary. AlphaScreen optical interference counterscreen, cell-free. IC50, µM. actives 6% (n = 480). AID 1259373; call rule not given here
AlphaScreen intf2 – AlphaScreen optical interference, counter-screen; shares compounds with MITF primary; actives 7.6% (n = 4,700); LysRS AlphaScreen counterscreen, signal interference, triplicate; AID 1259376; inhibition, % at 2.6 µM;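 active = inhibition above a cutoff derived from the DMSO control wells, cut at about 30% in these data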
Starred values were filed as active, the others as inactive; · = not tested or not shown. A selection: hits, their analogues and other compounds. The true share with any hit is near 3.5%.

SMILES	TEAD-YAP block	FBW7 act	GPR151 ag	MITF primary	MITF confirm	AlphaScreen intf2	others
O=[N+]([O-])c1ccccc1CN1CCN(C2CC3CCC2C3)CC1 (centres undefined)	-1.5	-0.1	-0.7	66.8*	10.6	10.7
COc1cccc(CNc2cccc(F)c2)c1OC	2.4	0.0	-0.5	14.9	·	·
O=C(CSc1ccsc1[N+](=O)[O-])N1CCN(c2ncccn2)CC1	-9.8	-0.1	-0.1	-2.0	·	·
O=S(=O)(c1ccc(NCC2CCCO2)nc1)N1CCCC1 (centres undefined)	-7.5	-0.1	-1.5	-0.6	·	·
CNC(=O)Nc1ccc2nc(-c3ccco3)c(-c3ccco3)nc2c1	16.2	-0.6	-0.4	109.7*	110.2*	15.3	AlphaScreen DR=>6.48
CC(C)(C)C(=O)N1CCN(Cc2nc3ccccc3n2Cc2ccccc2)CC1	-24.8	0.4	1.3	13.5	·	·
COc1ccc(O)c(CN2CCCCC2)c1	-8.9	-0.4	-0.3	-3.9	·	·
Cc1cccc(CN2CCN(CC3CC4C=CC3C4)CC2)c1 (centres undefined)	-10.2	0.1	-2.0	56.7*	6.8	18.6
CC(=O)CC(=O)Nc1cc([N+](=O)[O-])ccc1C	-6.4	0.0	-0.1	5.5	·	·
Cc1cc(C=C2C(=O)N(C)C(=O)N(C)C2=O)c(C)n1-c1ccc(O)cc1	-1.6	0.0	0.0	8.8	·	·
CC(=O)O[C@H]1CCC2(C)C3=C(CCC2C1(C)C)[C@]1(C)CCC(C(C)CCC=C(C)C)[C@@]1(C)CC3 (some centres undefined)	-12.1	0.1	3.1	11.7	·	·
O=C(COC(=O)c1cc(F)c(F)cc1Cl)Nc1ccc(F)cc1	-2.8	0.1	-0.5	-0.8	·	·
CCOC(=O)c1c(NC(=O)c2ccccc2F)sc(C(=O)OC)c1C	-1.0	-0.1	-1.8	4.7	·	·
O=C(Nc1ccc(Oc2ccccc2)cc1)c1ccc2c(=O)n(-c3cccc(C(F)(F)F)c3)c(=S)[nH]c2c1	-0.8	0.0	-0.2	-6.2	·	·
CN1CCN(CCOc2ccc(Cl)cc2C(C)(C)C)CC1	1.1	0.0	-1.7	78.6*	15.7	19.6
Cc1ccc(NC(=O)C2C3C=CC4(O3)C2C(=O)N(CCC2=CCCCC2)C4C(=O)NC2CCCCC2)cc1 (centres undefined)	-8.1	0.3	-0.3	-3.5	·	·
CCOC(=O)c1[nH]c(C)c(C(=O)c2ccccc2Cl)c1C	22.1	0.1	0.9	9.0	·	·
CC(=O)Oc1cccc(C(=O)Nc2cc(C(=O)O)ccc2C)c1	14.8	0.1	1.4	102.3*	7.3	17.9
Cc1noc(C)c1C(=O)NC1=NCCS1	-1.6	0.1	-0.8	56.8*	5.7	8.1
CCCCc1nc2ccccc2c(NC(=O)CN(CCCC)CCCC)c1CCC	-7.3	0.3	1.7	83.1*	15.4	-10.3
O=C1CCCN1CCCn1c(=S)[nH]c2cc3ccccc3cc2c1=O	0.7	0.1	-0.8	65.8*	0.2	16.6
Oc1ccc(-c2ncccn2)cc1CN1CCN(c2ccccc2F)CC1	1.2	0.1	0.6	7.1	·	·
CCC(C)C1N=C2c3ccccc3N=C(SCc3ccc(F)cc3)N2C1=O (centres undefined)	-9.1	0.0	-1.0	15.7	·	·
CC1=NN(c2ccc(Cl)cc2)C(=O)/C1=C\c1ccc([N+](=O)[O-])o1	7.0	-0.7	-0.7	-14.6	·	·
COc1ccc(OC)c(N=C(C)c2c(C)[nH]n(-c3nc4ccccc4s3)c2=O)c1	10.3	0.2	-9.8	22.1	·	·
SMILES	TEAD-YAP block	FBW7 act	GPR151 ag	MITF primary	MITF confirm	AlphaScreen intf2	others
CN(CCc1ccccn1)Cc1ccccc1Br	3.1	0.0	0.5	81.0*	0.8	11.5
Cc1nc(NCC(C)C)c2c3c(sc2n1)CCCC3	4.8	0.0	1.1	52.0*	12.2	17.0
COC(=O)c1ccc(NC2=NCC(=O)N2c2ccccc2)cc1	1.0	0.0	-0.2	9.5	·	·
CC1CCN(CCCN(Cc2cccs2)C(=S)Nc2ccc(Oc3ccccc3)cc2)CC1	11.1	0.7	-0.6	12.6	·	·
CCCOc1ccc(C(=O)Nc2cccc(-c3nc4ncccc4o3)c2)cc1	-0.2	0.1	-0.1	69.4*	13.2	15.6
C/C(=N/NC(=O)CNC(=O)c1ccccc1O)c1ccc(F)cc1	-1.3	0.0	-1.1	12.3	·	·
COC(C)(C)CNC(=O)C1CCN(C2CCN(Cc3cccc(C)n3)CC2)CC1	10.2	-0.2	-0.4	81.2*	72.5*	3.5	AlphaScreen DR=>6.48
CN(C)Cc1c(C(=O)N/N=C/c2ccc(O)cc2O)nnn1-c1nonc1N	24.4	-0.6	-0.2	14.6	·	·
Cc1cc(Cl)c(OCCOCCN2CCOCC2)c(Br)c1	-10.3	-0.2	0.1	72.0*	-10.9	-6.7
CCOc1cc(CN2CCC(C(=O)NCC3CCCO3)CC2)ccc1O (centres undefined)	0.1	0.0	0.8	58.3*	1.2	-2.3
O=C(/C=C/c1cccc([N+](=O)[O-])c1)NC(=S)Nc1ccccc1C(=O)O	1.4	-0.3	3.4	86.0*	-11.0	1.1
COC(=O)c1ccc(C2C=C(c3ccc(OC)cc3)Nc3ncnn32)cc1 (centres undefined)	-4.9	0.0	-1.9	14.2	·	·
CN(C)c1ccc(C2C(C#N)=C(N)Oc3c2sc2ccccc32)cc1[N+](=O)[O-] (centres undefined)	27.7	0.0	-1.4	17.1	·	·
CC(=O)C(Cc1ccccc1)NC(=O)CN1CCN(C/C=C/c2ccccc2)CC1 (centres undefined)	3.6	0.1	-1.2	62.1*	14.1	14.4
CC(=O)c1ccc(S(=O)(=O)N(CCCO)Cc2cc3cc(C)c(C)cc3[nH]c2=O)cc1	-3.4	-0.2	-1.0	73.5*	5.3	12.8
CN1CCN(C(c2ccc(F)cc2)c2nnnn2C2CCCC2)CC1 (centres undefined)	6.0	0.4	-1.0	9.3	·	·
CCC(=O)NC(=S)NNC(=O)c1ccccc1O	-9.9	-0.8	-2.2	63.0*	12.5	69.4*
COc1cccc(CN2CCN(C3CC4CCC3C4)CC2)c1OC (centres undefined)	-3.9	-0.2	-0.9	71.0*	-1.4	16.2
Cc1ccc(S(=O)(=O)Nc2ccc(Br)cc2)cc1S(=O)(=O)Nc1ccc(Br)cc1	5.1	0.2	-0.4	52.7*	15.7	10.5
COc1ccc2c(c1)N(C(N)=S)C(C)(C)C=C2C	11.5	-0.8	0.7	89.7*	72.9*	57.4*
Fc1cccc(CN2CCN(C3CCCCCC3)CC2)c1	-2.2	0.0	0.3	65.9*	5.8	12.9
OCCN(Cc1ccccc1)Cc1cccc(F)c1	-17.6	0.7	-0.1	57.0*	8.6	8.6
CCOC(=O)c1cc(-c2ccccc2)n(CCCN2CCOCC2)c1C	14.0	-0.1	-1.0	9.8	·	·
Cc1ccc(OCCNCCC(=O)O)cc1	-8.3	0.5	-2.2	56.8*	-5.3	0.1
O=C(O)c1c2c(nc3ccc(S(=O)(=O)N4CCC(C(=O)O)CC4)cc13)CCC2	-8.1	0.1	0.5	67.5*	31.0*	0.8	AlphaScreen DR=>6.48
O=C(Nc1ccccc1)c1c(O)c2cccc3c2n(c1=O)CC3	-2.2	0.0	1.6	-7.5	·	·

Screening data as filed in PubChem BioAssay.
